From PubChem BioAssay (NCI)
About 83,000 compounds went through this panel and 20% of them were active in at least one assay; those are over-represented in the sample as a whole.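 Percent growth is the endpoint: 0 to 100 indicates growth inhibition (40 means 60% inhibition), 0 means no net growth, and negative values indicate cell death.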 The source made the active and inactive calls. The calls were made as follows: active = growth percent below 10; inactive = the rest.

What follows are compounds tested on HT29 colon (assay: NCI-60 one-dose screen, 48 h (100 = growth as untreated, 0 = no growth, -100 = all killed)). Details: 10 µM unless noted.
`O=C1Nc2ccc(Br)cc2/C1=N\c1nnc(-c2ccc(Cl)cc2)o1` was tested, and the growth was 32.5% (inactive). `C#C[C@]1(O)CC[C@H]2[C@@H]3CC=C4c5sc(Nc6cccc(C)n6)nc5CC[C@]4(C)[C@H]3CC[C@@]21C` was tested, and the growth was 37.7% (inactive). With `CS(=O)(=O)c1ccc2c(c1)c1c(n2Cc2ccc(Cl)cc2)CCCC1` the growth was 75.5% (inactive). With `COc1ccc(-c2nnc(/N=C3/C(=O)Nc4ccc(Br)cc43)o2)cc1` the growth was 113% (inactive). For `COc1ccc(S(=O)(=O)n2cc(C=O)c3ccccc32)c(OC)c1`, the growth was 107% (inactive). `O=C1c2c(c3c4cccnc4[nH]c3c3ccc4ccccc4c23)C(=O)N1CCN1CCOCC1` was tested, and the growth was 53.3% (inactive). `COc1ccc(NC2=C(Cl)C(=O)C(C)=C(C)C2=O)cc1` was tested, and the growth was 106% (inactive). With `COc1ccc(-c2cc(-c3ccc(Cl)cc3)nc3nc(N)nn23)cc1` the growth was 99.5% (inactive). With `C#C[C@]1(O)CC[C@H]2[C@@H]3CC=C4c5sc(Nc6nc(C)cc(OC)n6)nc5CC[C@]4(C)[C@H]3CC[C@@]21C` the growth was 60.8% (inactive). With `COc1ccc(/C=C/C(=O)c2nnn(-c3ccc(C(=O)O)cc3)c2C)cc1OC` the growth was 102% (inactive). `COc1cc(O)c2c(c1)/C=C/C[C@H](O)[C@H](O)C(=O)/C=C\C[C@H](C)OC2=O` was tested, and the growth was 1.76% (active). `COc1ccccc1/C=C/C(=O)c1nnn(-c2ccc(C(=O)O)cc2)c1C` was tested, and the growth was 106% (inactive). `O=S(=O)(Nc1ccc(C2CC2)cc1)c1ccc(-c2cnc(C3CC3)o2)cc1` was tested, and the growth was 38.4% (inactive). In the case of `COc1cc(/C=N/Nc2ccnc3cc(Cl)ccc23)cc(OC)c1O`, the growth is reported as 8.25% (active). In the case of `COc1ccc(-c2nc(SCC(C)C)nc(N/N=C\c3cccc([N+](=O)[O-])c3)c2C#N)cc1`, the growth is reported as 49.9% (inactive). `CCCCCCNC(=O)Oc1ccc(/C(=C(\C)c2ccc(OC)cc2)c2ccc(OCCN(C)C)cc2)cc1` was tested, and the growth was 15.8% (inactive). In the case of `CCCCSc1nnc(-c2ccc(-c3ccc(Cl)cc3)nc2C)o1`, the growth is reported as 97.2% (inactive). With `CC(C)c1nn(-c2ccccc2)c(N2CCCCC2)c1/C=N/NC(N)=S` the growth was 81.4% (inactive). In the case of `C#C[C@]1(O)CC[C@H]2[C@@H]3CC=C4c5sc(Nc6ccc(OC)nc6)nc5CC[C@]4(C)[C@H]3CC[C@@]21C`, the growth is reported as -4.57% (active). With `COc1cc(-c2noc(C[C@@H](NC(=O)OCc3ccccc3)C(C)C)n2)cc(OC)c1OC` the growth was 104% (inactive). `COc1ccc(-c2ccc3c4c(cccc24)C(=O)N(N2C(=O)c4cccc5cccc(c45)C2=O)C3=O)cc1` was tested, and the growth was 99.1% (inactive). With `Cc1nn(-c2ccc(Br)cc2)c2nc(CCl)[nH]c(=O)c12` the growth was 104% (inactive). `CN1CCN(c2ccc(C(=O)Nc3cccc(-c4cn(-c5ccc(S(N)(=O)=O)cc5)nn4)c3)cc2C(F)(F)F)CC1` was tested, and the growth was 16.7% (inactive). In the case of `COc1ccc(Cn2cc3c(c2-c2ccccc2)CCCc2cnoc2-3)cc1[N+](=O)[O-]`, the growth is reported as 40.8% (inactive). With `NS(=O)(=O)Oc1ccc2nc(Nc3ccc(F)c(F)c3)ccc2c1` the growth was 97.3% (inactive). For `O=C1c2c(c3c4cc(Br)ccc4[nH]c3c3ccc4ccccc4c23)C(=O)N1CCN1CCNCC1`, the growth was 8.96% (active). With `CC1CCN(S(=O)(=O)c2ncsc2-c2ccccc2)CC1` the growth was 88.5% (inactive). In the case of `O=C1NC(=O)c2c1c1c3ccccc3ccc1c1[nH]c3ccccc3c21`, the growth is reported as 13.4% (inactive). For `COc1cc([C@H]2OC[C@H]3[C@@H]2CO[C@@H]3c2ccc(O)c(OC)c2)ccc1O`, the growth was 92.8% (inactive). For `CCN(CC)CCN1C(=O)c2c(c3c4cc(Br)ccc4[nH]c3c3ccc4ccccc4c23)C1=O`, the growth was -69.9% (active). With `CC(C)=CCC[C@](C)(O)[C@H]1CC[C@]2(C)[C@@H]1CC[C@@H]1[C@@]3(C)CCC(NC(=O)c4ccccc4C(=O)O)C(C)(C)[C@@H]3CC[C@]12C` (stereo partly specified) the growth was 75.5% (inactive). With `Clc1ccc(-c2csc(N/N=C/c3nc4ccccc4n3C3CC3)n2)cc1` the growth was 99.8% (inactive). For `Cc1ccc(-c2csc(N/N=C/c3nc4ccccc4n3C3CC3)n2)cc1`, the growth was 92.2% (inactive). With `C#C[C@]1(O)CC[C@H]2[C@@H]3CC=C4c5sc(-c6ccccn6)nc5CC[C@]4(C)[C@H]3CC[C@@]21C` the growth was 68.2% (inactive). With `O=C1c2c(c3c4cccnc4[nH]c3c3ccc4ccccc4c23)C(=O)N1CCN1CCNCC1` the growth was 57.9% (inactive). `O=C1c2c(c3c4cccnc4[nH]c3c3ccc4ccccc4c23)C(=O)N1CCN1CCCCC1` was tested, and the growth was 44.8% (inactive). `COc1ccc(-c2nc(SCCC(C)C)nc(N/N=C\c3ccc(O)cc3)c2C#N)cc1` was tested, and the growth was 107% (inactive). `CN(C)C(=O)C1=NC(CO)C(=O)N(c2ccc(Cl)cc2)N1` (stereo unspecified) was tested, and the growth was 102% (inactive).

Each compound was assayed on SNB-75 CNS in the same assay as above. Details: 10 µM unless noted.
`O=C1Nc2ccc(Br)cc2/C1=N\c1nnc(-c2ccc(Cl)cc2)o1` was tested, and the growth was 46.8% (inactive). `C#C[C@]1(O)CC[C@H]2[C@@H]3CC=C4c5sc(Nc6cccc(C)n6)nc5CC[C@]4(C)[C@H]3CC[C@@]21C` was tested, and the growth was -23.9% (active). `CS(=O)(=O)c1ccc2c(c1)c1c(n2Cc2ccc(Cl)cc2)CCCC1` was tested, and the growth was 75.4% (inactive). With `COc1ccc(-c2nnc(/N=C3/C(=O)Nc4ccc(Br)cc43)o2)cc1` the growth was 90% (inactive). With `COc1ccc(S(=O)(=O)n2cc(C=O)c3ccccc32)c(OC)c1` the growth was 75.3% (inactive). For `O=C1c2c(c3c4cccnc4[nH]c3c3ccc4ccccc4c23)C(=O)N1CCN1CCOCC1`, the growth was 68% (inactive). For `COc1ccc(NC2=C(Cl)C(=O)C(C)=C(C)C2=O)cc1`, the growth was 71.7% (inactive). For `COc1ccc(-c2cc(-c3ccc(Cl)cc3)nc3nc(N)nn23)cc1`, the growth was 104% (inactive). For `C#C[C@]1(O)CC[C@H]2[C@@H]3CC=C4c5sc(Nc6nc(C)cc(OC)n6)nc5CC[C@]4(C)[C@H]3CC[C@@]21C`, the growth was -10.8% (active). `COc1ccc(/C=C/C(=O)c2nnn(-c3ccc(C(=O)O)cc3)c2C)cc1OC` was tested, and the growth was 99.1% (inactive). In the case of `COc1cc(O)c2c(c1)/C=C/C[C@H](O)[C@H](O)C(=O)/C=C\C[C@H](C)OC2=O`, the growth is reported as -2.99% (active). In the case of `COc1ccccc1/C=C/C(=O)c1nnn(-c2ccc(C(=O)O)cc2)c1C`, the growth is reported as 89.1% (inactive). `O=S(=O)(Nc1ccc(C2CC2)cc1)c1ccc(-c2cnc(C3CC3)o2)cc1` was tested, and the growth was 53.8% (inactive). In the case of `COc1cc(/C=N/Nc2ccnc3cc(Cl)ccc23)cc(OC)c1O`, the growth is reported as -81.5% (active). With `COc1ccc(-c2nc(SCC(C)C)nc(N/N=C\c3cccc([N+](=O)[O-])c3)c2C#N)cc1` the growth was -11.2% (active). In the case of `CCCCCCNC(=O)Oc1ccc(/C(=C(\C)c2ccc(OC)cc2)c2ccc(OCCN(C)C)cc2)cc1`, the growth is reported as 77.2% (inactive). `CCCCSc1nnc(-c2ccc(-c3ccc(Cl)cc3)nc2C)o1` was tested, and the growth was 90.3% (inactive). With `CC(C)c1nn(-c2ccccc2)c(N2CCCCC2)c1/C=N/NC(N)=S` the growth was 61.6% (inactive). `C#C[C@]1(O)CC[C@H]2[C@@H]3CC=C4c5sc(Nc6ccc(OC)nc6)nc5CC[C@]4(C)[C@H]3CC[C@@]21C` was tested, and the growth was -8.98% (active). For `COc1cc(-c2noc(C[C@@H](NC(=O)OCc3ccccc3)C(C)C)n2)cc(OC)c1OC`, the growth was 76.3% (inactive). In the case of `COc1ccc(-c2ccc3c4c(cccc24)C(=O)N(N2C(=O)c4cccc5cccc(c45)C2=O)C3=O)cc1`, the growth is reported as 73.4% (inactive). For `Cc1nn(-c2ccc(Br)cc2)c2nc(CCl)[nH]c(=O)c12`, the growth was 99.7% (inactive). For `CN1CCN(c2ccc(C(=O)Nc3cccc(-c4cn(-c5ccc(S(N)(=O)=O)cc5)nn4)c3)cc2C(F)(F)F)CC1`, the growth was 64.9% (inactive). For `COc1ccc(Cn2cc3c(c2-c2ccccc2)CCCc2cnoc2-3)cc1[N+](=O)[O-]`, the growth was 55.8% (inactive). For `NS(=O)(=O)Oc1ccc2nc(Nc3ccc(F)c(F)c3)ccc2c1`, the growth was 81.3% (inactive). `O=C1c2c(c3c4cc(Br)ccc4[nH]c3c3ccc4ccccc4c23)C(=O)N1CCN1CCNCC1` was tested, and the growth was 85% (inactive). With `CC1CCN(S(=O)(=O)c2ncsc2-c2ccccc2)CC1` the growth was 55.6% (inactive). For `O=C1NC(=O)c2c1c1c3ccccc3ccc1c1[nH]c3ccccc3c21`, the growth was -7.05% (active). With `COc1cc([C@H]2OC[C@H]3[C@@H]2CO[C@@H]3c2ccc(O)c(OC)c2)ccc1O` the growth was 87.9% (inactive). For `CCN(CC)CCN1C(=O)c2c(c3c4cc(Br)ccc4[nH]c3c3ccc4ccccc4c23)C1=O`, the growth was 77% (inactive). In the case of `CC(C)=CCC[C@](C)(O)[C@H]1CC[C@]2(C)[C@@H]1CC[C@@H]1[C@@]3(C)CCC(NC(=O)c4ccccc4C(=O)O)C(C)(C)[C@@H]3CC[C@]12C` (stereo partly specified), the growth is reported as 90.2% (inactive). `Clc1ccc(-c2csc(N/N=C/c3nc4ccccc4n3C3CC3)n2)cc1` was tested, and the growth was 82.4% (inactive). For `Cc1ccc(-c2csc(N/N=C/c3nc4ccccc4n3C3CC3)n2)cc1`, the growth was 22% (inactive). For `C#C[C@]1(O)CC[C@H]2[C@@H]3CC=C4c5sc(-c6ccccn6)nc5CC[C@]4(C)[C@H]3CC[C@@]21C`, the growth was 37.4% (inactive). In the case of `O=C1c2c(c3c4cccnc4[nH]c3c3ccc4ccccc4c23)C(=O)N1CCN1CCNCC1`, the growth is reported as 84% (inactive). In the case of `O=C1c2c(c3c4cccnc4[nH]c3c3ccc4ccccc4c23)C(=O)N1CCN1CCCCC1`, the growth is reported as 53.8% (inactive). `COc1ccc(-c2nc(SCCC(C)C)nc(N/N=C\c3ccc(O)cc3)c2C#N)cc1` was tested, and the growth was 77.2% (inactive). In the case of `CN(C)C(=O)C1=NC(CO)C(=O)N(c2ccc(Cl)cc2)N1` (stereo unspecified), the growth is reported as 105% (inactive).
